Reference: PubChem BioAssay (Tox21)
“And” between values parts separate entries of the source, which are not always exact repeats. Equal values may be shown once. Inconclusive results are not listed. A structure can be active in one record and inactive in another. The source made the active and inactive calls. Unless noted, the call rests on the fitted dose curve; in most records, active means well fitted curve in the direction sought with a large enough effect in the repeat runs; inconclusive means weak or mixed curves; inactive means no such curve, though single readings can be large; an effect the other way counts as inactive or inconclusive.

Legend:
[1] = qHTS assay to identify small molecule antagonists of the androgen receptor (AR) signaling pathway using the MDA cell line in the presence of 0.5 nM R1881 - cell viability counter screen (AID 1259242); conditions: MDA-kb2 viability, CellTiter-Fluor protease fluorescence, 16 h; series mostly up to 92.4 µM; further: nearly all actives have a fitted effect of over 45% in size
Outline: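 Viability of MDA-kb2 cells was multiplexed with the luciferase AR readout; after 16 hr with compounds and R1881 at 0.5 nM final, CellTiter-Fluor fluorescence was recorded.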

[2] = target: Estrogen receptor (Homo sapiens) (UniProt P03372); experiment: qHTS assay to identify small molecule antagonists of the estrogen receptor alpha (ER-alpha) signaling pathway using the BG1 cell line in the presence of 0.1 nM 17-beta-estradiol (AID 1259244); conditions: VM7Luc4E2 (BG1) ERE-luciferase, antagonist mode, 0.1 nM E2, 22 h; series mostly up to 92.4 µM; further: nearly all actives have a fitted effect of over 50% in size
Outline: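 Estradiol at 0.1 nM (final) stimulates the endogenous ER-alpha of VM7Luc4E2 cells carrying an ERE-driven luciferase; compounds are co-incubated 22 h at 37C and luciferase output quantified by luminescence.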

[3] = qHTS assay to identify small molecule phospholipidosis (PLD) inducers (AID 1259344; active means well fitted curve in the direction sought with a large enough effect; an effect the other way counts as inactive or inconclusive); conditions: HepG2 phospholipidosis, LipidTOX Red imaging, 24 h; series mostly up to 38.3 µM
Outline: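 HepG2 cells on collagen I, attached 4 h at 37 C, were co-treated with compound and LipidTOX Red dye for 24 h at 37 C, then fixed with paraformaldehyde plus Hoechst 33342 and imaged by high-content microscopy for phospholipid accumulation.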

[4] = qHTS assay to identify small molecule HDAC inhibitors - cell viability counter screen (AID 1259365); conditions: HCT-116 viability, CellTiter-Glo ATP luminescence, 2 h; series mostly up to 92.4 µM; further: nearly all actives have a fitted effect of over 50% in size
Outline: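 CellTiter-Glo luminescence (30 min, room temperature) reported viability after a 2 h compound exposure at 37 C. Cells: wild-type HCT-116, 1,500 per well, seeded the night before.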

[5] = qHTS assay to identify small molecule agonists of the sonic hedgehog signaling (Shh) pathway - cell viability counter screen (AID 1259366); conditions: NIH/3T3 Gli1-Luc viability, CellTiter-Fluor, 24 h; series mostly up to 92.4 µM; further: nearly all actives have a fitted effect of over 50% in size
Outline: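 Cytotoxicity counter screen: CellTiter-Fluor reagent added after 23 h compound exposure, then 1 h at 37C and fluorescence read. Cells were 3T3 Gli1-Luc, seeded 2,000 per well and dosed 4 h post-plating.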

[6] = qHTS assay to identify small molecule agonists of the sonic hedgehog signaling (Shh) pathway (AID 1259368; calls by dose curve;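 further: NIH/3T3-derived 3T3Gli1-Luc cells carrying a stable Gli1-driven firefly luciferase reporter; nearly all actives have a fitted effect of over 15% in size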); conditions: NIH/3T3 Gli1-Luc reporter, luciferase, 24 h, stronger effect = higher value; series mostly up to 92.4 µM
Outline: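 A Gli1 transcriptional response element controlled firefly luciferase in 3T3Gli1-Luc cells. Compounds and a positive control were added 4 hr after plating, and cells were incubated a further 24 hr at 37 C before luminescence detection.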

[7] = qHTS assay to identify small molecule antagonists of the sonic hedgehog signaling (Shh) pathway (AID 1259369; calls by dose curve; further: nearly all actives have a fitted effect of over 45% in size; further: potency means the concentration at half of the fitted maximal effect); conditions: NIH/3T3 Gli1-Luc reporter, Shh antagonist, luminescence 24 h; series mostly up to 92.4 µM
Outline: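 For antagonist detection, the reporter line received test compounds together with conditioned medium, incubated 24hr at 37 C, 5% CO2, then luminescence was recorded following 30min room-temperature luciferase reagent incubation.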

[8] = target: Estrogen receptor beta (Homo sapiens) (UniProt Q92731); experiment: qHTS assay to identify small molecule agonists of the estrogen receptor beta (ER-beta) signaling pathway (AID 1259377; active means well fitted activation curve with a large enough effect in the signal ratio in the repeat runs, not every such curve was filed as active; the % refers to the signal ratio); conditions: ER-beta-UAS-bla HEK293T, beta-lactamase FRET ratio, 16 h; series mostly up to 92.4 µM
Outline: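 Ratiometric beta-lactamase FRET read-out came after 2 h substrate loading at room temperature. It followed 16 h compound treatment at 37C of GripTite HEK293T cells carrying a UAS-bla reporter, plated in 2% charcoal-stripped FBS medium.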

[9] = target: Estrogen receptor beta (Homo sapiens) (UniProt Q92731); experiment: qHTS assay to identify small molecule antagonists of the estrogen receptor beta (ER-beta) signaling pathway (AID 1259378; active means well fitted inhibition curve with a large enough effect in the signal ratio in the repeat runs, not every such curve was filed as active; the % refers to the signal ratio; further: potency means the concentration at half of the fitted maximal effect); conditions: ER-beta-UAS-bla HEK293T, beta-lactamase FRET ratio, 16 h; series mostly up to 92.4 µM
Outline: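 ER-beta-UAS-bla HEK293T (GripTite) cells in 2% charcoal-stripped FBS medium were preincubated 6 hr at 37C, dosed with compound, then stimulated with 1 nM E2 (final) for 16 hr; beta-lactamase reporter read by B/G FRET fluorescence after 2 hr substrate loading.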

[10] = qHTS assay to identify small molecule agonists of the androgen receptor (AR) signaling pathway in the presence of an antagonist - cell viability counter screen (AID 1259379); conditions: MDA-kb2 viability, CellTiter-Fluor, 16 h; series mostly up to 92.4 µM;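 further: MDA-kb2 human breast cancer cells carrying an MMTV luciferase reporter; nearly all actives have a fitted effect of over 25% in size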
Outline: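 Seed MDA-kb2 at 3,000 cells/well; incubate 5 hr, 37C, 0% CO2. Add nilutamide to 3.0uM final, then pin compounds at 15 concentrations. Incubate 16 hr. Add CellTiter-Fluor at 15 hr, read fluorescence after 1 hr.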

[11] = qHTS assay to identify small molecule agonists of the estrogen receptor beta (ER-beta) signaling pathway - cell viability counter screen (AID 1259380); conditions: ER-beta-bla HEK293T viability, CellTiter-Glo luminescence, 16 h; series mostly up to 92.4 µM; further: nearly all actives have a fitted effect of over 30% in size
Outline: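 CellTiter-Glo read, 30 min RT, same wells as bla assay; cells ER-beta-UAS-bla HEK293T; 16 hr compound, 37C; medium 2% charcoal-stripped FBS.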

[12] = qHTS assay to identify small molecule antagonists of the estrogen receptor beta (ER-beta) signaling pathway - cell viability counter screen (AID 1259382); conditions: ER-beta-UAS-bla HEK293T viability, CellTiter-Glo luminescence, 16 h; series mostly up to 92.4 µM; further: nearly all actives have a fitted effect of over 55% in size
Outline: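 In this multiplexed counter screen, cells were seeded at 2,000 per well in medium with 2% charcoal-stripped FBS and incubated 6 hr before compound and 1nM final E2 were added. Sixteen hours later, ATP-based luminescence reported viability.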

[13] = target: Estrogen receptor (Homo sapiens) (UniProt P03372); experiment: qHTS assay to identify small molecule agonists of the estrogen receptor alpha (ER-alpha) signaling pathway in the presence of an antagonist (AID 1259383; calls by dose curve; further: nearly all actives have a fitted effect of over 15% in size; further: potency means the concentration at half of the fitted maximal effect; on activation: top concentration of the series differs between compounds); conditions: VM7Luc4E2 cells, ERE-luciferase, +ICI-182,780, 22 h; series mostly up to 92.4 µM
Outline: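 Stably transfected VM7Luc4E2 reporter cells, kept 5 days in charcoal-stripped serum, received ICI-182,780 at 10.0nM final before compound addition. Following 22hr incubation at 37C and 5% CO2, luciferase signal was read by luminescence.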

[14] = qHTS assay to identify small molecule agonists or antagonists of the thyroid stimulating hormone receptor (TSHR) signaling pathway - wild type cell line counter screen (AID 1259384; calls by dose curve; further: potency means the concentration at half of the fitted maximal effect); conditions: HEK293 wild type, cAMP HTRF counter-screen; series mostly up to 92.4 µM
Outline: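 Wild-type HEK293 cells were plated 18 h at 37 C/5% CO2, pin-dosed with compound plus Ro20-1724 medium, held 30 min at room temperature, then given cAMP-d2 and anti-cAMP-cryptate; fluorescence was read after 1 h. Fifteen concentrations, triplicate.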

[15] = target: Thyrotropin receptor (Homo sapiens) (UniProt P16473); experiment: qHTS assay to identify small molecule antagonists of the thyroid stimulating hormone receptor (TSHR) signaling pathway (AID 1259385; calls by dose curve; further: nearly all actives have a fitted effect of over 20% in size); conditions: TSHR-HEK293 cAMP HTRF, TSH-stimulated antagonist mode; series mostly up to 92.4 µM
Outline: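 TSHR-HEK293 cells were plated and held 18 h at 37C/5% CO2, then given compound plus Ro20-1724 and stimulated with TSH at 1.5 ng/mL final. After 30 min at room temperature, cAMP was detected with cAMP-d2/anti-cAMP-cryptate (1 h) by fluorescence.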

[16] = qHTS assay to identify small molecule agonists of the estrogen receptor alpha (ER-alpha) signaling pathway in the presence of an antagonist - cell viability counter screen (AID 1259386); conditions: VM7Luc4E2 viability, CellTiter-Fluor fluorescence, 22 h; series mostly up to 92.4 µM;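 further: cells exposed to compounds for 22 h at 37 °C before the viability read; nearly all actives have a fitted effect of over 30% in size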; further: potency means the concentration at half of the fitted maximal effect
Outline: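 Viability counter screen using VM7Luc4E2 (full-length ER-alpha, four ERE-luciferase). The cells were treated with compounds alongside ICI-182,780 10.0nM for 22hr, and live-cell protease fluorescence was quantified with CellTiter-Fluor.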

[17] = qHTS assay to identify small molecule antagonists of the sonic hedgehog signaling (Shh) pathway - cell viability counter screen (AID 1259367); conditions: NIH/3T3 Gli1-Luc viability, CellTiter-Fluor, 24 h; series mostly up to 92.4 µM; further: nearly all actives have a fitted effect of over 55% in size
Outline: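 NIH/3T3-derived Gli1-Luc reporter cells (2,000 per well) rested 4 hr at 37 C, then received DMSO compounds plus conditioned medium. After 23 hr of treatment, CellTiter-Fluor was added for 1 hr at 37C and fluorescence read.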

[18] = qHTS assay to identify small molecule HDAC inhibitors (AID 1259364); conditions: HCT-116 HDAC-Glo I/II luminescence, 2 h; series mostly up to 92.4 µM;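 further: wild-type HCT-116 cells with endogenous class I/II HDAC activity; top concentration of the series differs between compounds; nearly all actives have a fitted effect of over 45% in size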
Outline: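 Read-out: luminescence of HDAC-Glo I/II reagent, 30 min RT, reflecting class I/II deacetylase activity in whole HCT-116 cells pre-exposed 2 h to DMSO-dissolved compounds.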

Measured: Potency

Estrogen receptor beta (Homo sapiens), sequence (Q92731 whole entry, looked up): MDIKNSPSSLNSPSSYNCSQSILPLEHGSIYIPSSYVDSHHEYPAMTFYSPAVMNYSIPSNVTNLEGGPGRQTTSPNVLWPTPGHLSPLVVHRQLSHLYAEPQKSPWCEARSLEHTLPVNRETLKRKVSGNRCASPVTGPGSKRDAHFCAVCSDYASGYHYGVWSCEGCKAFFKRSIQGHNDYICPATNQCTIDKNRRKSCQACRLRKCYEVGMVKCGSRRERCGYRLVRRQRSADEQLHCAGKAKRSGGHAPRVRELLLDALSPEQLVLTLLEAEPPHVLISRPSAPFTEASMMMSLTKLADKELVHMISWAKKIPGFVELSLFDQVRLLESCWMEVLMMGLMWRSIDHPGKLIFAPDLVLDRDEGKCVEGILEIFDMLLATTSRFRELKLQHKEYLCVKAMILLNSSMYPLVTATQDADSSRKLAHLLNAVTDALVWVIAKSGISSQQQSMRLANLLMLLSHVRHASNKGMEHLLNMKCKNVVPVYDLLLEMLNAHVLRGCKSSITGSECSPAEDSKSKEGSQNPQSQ
Estrogen receptor (Homo sapiens), sequence (P03372 whole entry, looked up): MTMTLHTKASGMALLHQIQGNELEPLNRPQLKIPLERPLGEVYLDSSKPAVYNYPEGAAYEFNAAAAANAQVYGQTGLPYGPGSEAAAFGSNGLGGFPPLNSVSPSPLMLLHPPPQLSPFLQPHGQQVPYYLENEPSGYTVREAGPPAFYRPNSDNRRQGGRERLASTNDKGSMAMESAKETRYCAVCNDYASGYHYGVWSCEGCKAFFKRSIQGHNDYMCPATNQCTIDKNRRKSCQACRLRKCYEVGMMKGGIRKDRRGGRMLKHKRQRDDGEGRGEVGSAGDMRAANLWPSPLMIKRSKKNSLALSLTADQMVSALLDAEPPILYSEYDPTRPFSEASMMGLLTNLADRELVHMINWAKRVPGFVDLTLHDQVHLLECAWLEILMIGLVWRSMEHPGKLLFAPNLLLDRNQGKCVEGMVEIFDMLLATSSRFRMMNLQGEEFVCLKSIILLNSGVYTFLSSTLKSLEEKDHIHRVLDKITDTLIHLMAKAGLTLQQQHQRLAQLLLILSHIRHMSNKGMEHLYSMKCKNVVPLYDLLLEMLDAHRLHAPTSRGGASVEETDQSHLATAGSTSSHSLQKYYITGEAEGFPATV
Thyrotropin receptor (Homo sapiens), sequence (P16473 whole entry, looked up): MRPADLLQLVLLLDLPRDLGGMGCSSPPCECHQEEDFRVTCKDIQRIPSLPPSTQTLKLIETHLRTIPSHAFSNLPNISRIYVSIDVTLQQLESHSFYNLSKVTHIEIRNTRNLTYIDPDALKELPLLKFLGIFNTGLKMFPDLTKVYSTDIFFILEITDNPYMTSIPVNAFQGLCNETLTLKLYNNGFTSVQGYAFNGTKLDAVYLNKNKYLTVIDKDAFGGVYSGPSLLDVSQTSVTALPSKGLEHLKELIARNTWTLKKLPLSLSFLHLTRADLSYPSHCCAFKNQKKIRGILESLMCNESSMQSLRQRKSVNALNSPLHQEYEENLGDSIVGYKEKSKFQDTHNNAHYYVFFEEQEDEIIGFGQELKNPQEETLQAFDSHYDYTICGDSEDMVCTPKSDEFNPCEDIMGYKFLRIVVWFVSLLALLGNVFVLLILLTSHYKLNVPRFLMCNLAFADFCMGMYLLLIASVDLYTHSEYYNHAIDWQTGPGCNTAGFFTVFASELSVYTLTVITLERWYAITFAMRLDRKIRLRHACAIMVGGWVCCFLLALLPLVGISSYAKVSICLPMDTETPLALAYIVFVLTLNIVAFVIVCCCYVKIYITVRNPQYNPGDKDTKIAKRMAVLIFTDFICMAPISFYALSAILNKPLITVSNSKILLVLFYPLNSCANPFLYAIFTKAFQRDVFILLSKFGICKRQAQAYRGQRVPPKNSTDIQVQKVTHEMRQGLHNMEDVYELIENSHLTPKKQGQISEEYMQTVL

CCCCCCCCCCCCCCCCCC(=O)OCC(O)CO (stereo not drawn)
not listed: [17] | [18]
inactive: all other assays above

CN(C)C=O
not listed: [3] | [18]
inactive: all other assays above

CN/C(=C\[N+](=O)[O-])NCCSCc1ccc(CN(C)C)o1
not listed: [5]
inactive: all other assays above

CCCCOC(=O)CCCCCCCCC(=O)OCCCC
not listed: [3] | [5]
inactive: all other assays above

Oc1cccc(O)c1
not listed: [5]
inactive: all other assays above

C=CC(=O)NC(C)(C)CS(=O)(=O)O
not listed: [3]
inactive: all other assays above

CC(=O)OC/C=C(C)/C=C/C=C(C)/C=C/C1=C(C)CCCC1(C)C
active: [7] 24.3 µM | [9] 54.5 µM
not listed: [5] | [17]
inactive: all other assays above

COC1=CC(=O)C[C@@H](C)[C@]12Oc1c(Cl)c(OC)cc(OC)c1C2=O
active: [7] 4.29 µM and 13.7 µM
not listed: [5] | [17]
inactive: all other assays above

C[C@]12C[C@H](O)[C@H]3[C@@H](CCC4=CC(=O)CC[C@@]43C)[C@@H]1CC[C@@H]2C(=O)CO
active: [7] 2.44 µM and 344 nM and 750 nM
not listed: [17] | [18]
inactive: all other assays above

C#C[C@]1(O)CC[C@H]2[C@@H]3CCC4=CC(=O)CC[C@@H]4[C@H]3CC[C@@]21CC
active: [7] 17.2 µM and 13.7 µM | [13] 6.87 µM and 8.63 µM and 8.41 µM
not listed: [5] | [8] | [9] | [17]
inactive: all other assays above

C[C@]12C=CC(=O)C=C1CC[C@@H]1[C@@H]2C(=O)C[C@@]2(C)[C@H]1CC[C@]2(O)C(=O)CO
not listed: [5]
inactive: all other assays above

O=C(O)CN(CC(=O)O)CC(=O)O
not listed: [3] | [8] | [9]
inactive: all other assays above

C=C(C)C(N)=O
not listed: [3] | [8] | [9]
inactive: all other assays above

COC(=O)c1ccc(C=O)cc1
not listed: [3] | [8] | [14] | [15] | [17]
inactive: all other assays above

CC(C)Cc1ccc(C(C)C(=O)O)cc1 (stereo not drawn)
not listed: [5]
inactive: all other assays above

CCOC(=O)C(C)(C)Oc1ccc(Cl)cc1
not listed: [18]
inactive: all other assays above

N[C@@H](Cc1c[nH]c2ccc(O)cc12)C(=O)O
not listed: [5] | [8] | [9] | [17] | [18]
inactive: all other assays above

Cc1cnc(NC(=O)C2=C(O)c3ccccc3S(=O)(=O)N2C)s1
43.4 µM (active) and inactive: [16]
not listed: [14] | [15] | [18]
inactive: all other assays above

CCN1CCCC1=O
not listed: [5] | [18]
inactive: all other assays above

Cc1c(N(C)C)c(=O)n(-c2ccccc2)n1C
not listed: [5] | [17] | [18]
inactive: all other assays above

CCn1cc(C(=O)O)c(=O)c2ccc(C)nc21
not listed: [5]
inactive: all other assays above

OC[C@@H](O)[C@@H](O)[C@H](O)[C@H](O)CO
not listed: [5] | [8] | [9] | [17] | [18]
inactive: all other assays above

CC(=O)CCC(C)C
not listed: [3] | [5] | [8] | [9]
inactive: all other assays above

CC(C)(C)NCC(O)c1ccc(O)c(CO)c1 (stereo not drawn)
active: [14] 15.8 nM and 37.6 nM
not listed: [5] | [18]
inactive: all other assays above

CCCCCCCCOc1ccc(C(=O)c2ccccc2)c(O)c1
not listed: [8] | [9] | [18]
inactive: all other assays above

CC(=O)/C=C/C1=C(C)CCCC1(C)C
inactive and 61.1 µM (active): [7]
not listed: [3] | [8] | [9] | [14] | [15] | [18]
inactive: all other assays above

O=C(O)CCCCC1CCSS1 (stereo not drawn)
not listed: [17] | [18]
inactive: all other assays above

CCCCOCCOCCOC(C)=O
not listed: [3] | [7] | [8] | [9] | [14] | [15] | [17]
inactive: all other assays above
